# A selection: hits, their analogues and other compounds. The true share with any hit is near 11%.
# PNC assembly inh: blocks assembly of the perinucleolar compartment. actives 3.1% (n = 140,000). PC3M PTB-GFP, PNC prevalence imaging, 16 h; active compounds read low. activity change (PNC), negative = inhibition, % at 10 µM;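 active means readout at or below -70, meaning at least 70% loss of cells showing the perinucleolar compartment, a nuclear body marking cancer cells; inconclusive means readout between -30 and a set limit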;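 further: plate controls were DMSO wells for no effect and camptothecin positive control wells for full effect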
#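 PC3M cells stably expressing PTB-GFP, 750–1000 cells/well, treated 16 h at 37 °C with compound (23 nl of library stock), in duplicate. After paraformaldehyde fixation and Hoechst stain, imaged at 20x; PNC prevalence scored by image analysis.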
# NPSR antag: blocks cAMP signaling of the human neuropeptide S receptor; AID 1461; Potency, µM (top dose mostly 38.3 µM), for the others: at the top dose activity change, negative = inhibition, usual class: inhibitors; CHO-NPSR cells, cAMP TR-FRET, antagonist mode; actives 1% (n = 220,000); active means well fitted curve in the direction sought with a large enough effect; inconclusive means small, poorly fitted or top-dose-only effect, or another doubt; inactive means no such curve, though single readings can be large; an effect the other way counts as inactive or inconclusive; further: potency means the concentration at half of the fitted maximal effect; nearly all actives have a fitted effect of over 50% in size
# IMPase inh: membrane-permeable compound that blocks inositol monophosphatase. AID 901. P97697. inhibition (IP1 accumulation), % at 46.1 µM. CHO-M1 cells, IP1 accumulation, HTRF TR-FRET ratio. 120,000 tested, under 10 active; active means well fitted curve in the direction sought with a large enough effect in the signal ratio, not every such curve was filed as active; inconclusive means small, poorly fitted or top-dose-only effect, or a change in a side signal; inactive means no such curve, though single readings can be large or run the other way; the % refers to the signal ratio;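 further: cells stimulated with carbachol in lithium chloride buffer; plate controls were DMSO basal wells for no effect and reference inhibitor wells for full effect; higher means more IMPase inhibition seen as more IP1 and lower FRET ratio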
# Target sequence (P97697 whole entry, looked up): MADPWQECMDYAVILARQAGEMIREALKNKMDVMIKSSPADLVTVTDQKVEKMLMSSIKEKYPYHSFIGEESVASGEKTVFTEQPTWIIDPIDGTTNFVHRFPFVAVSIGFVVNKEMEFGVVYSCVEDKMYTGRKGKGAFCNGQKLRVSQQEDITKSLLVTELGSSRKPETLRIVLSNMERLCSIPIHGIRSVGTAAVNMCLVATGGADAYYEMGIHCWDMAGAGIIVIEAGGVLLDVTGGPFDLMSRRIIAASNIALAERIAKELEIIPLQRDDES
#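 CHO-M1, 2000 cells/well, cultured 16–30 h; cpd up to 46 uM; carbachol (50 uM solution, stimulation buffer w/ 50 mM LiCl, pH 7.4), 30 min 37C; IP-One TR-FRET, 10 min RT; Ex 320/Em 665, 620; Hill-fit AC50.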
# HPGD block: HPGD (human) dehydrogenase inhibition; P15428; purified HPGD, NADH fluorescence kinetic, PGE2 substrate; Potency, µM, for the others: at the top dose activity change, negative = inhibition, hits mostly inhibitors; actives 4.3% (n = 150,000); further: potency means the concentration at half of the fitted maximal effect
#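 20 nM HPGD preincubated 15 min at room temperature with compound in 50 mM Tris-HCl pH 8, 0.01% Tween 20. Started with 1 mM NAD+ and 30 uM prostaglandin E2; NADH fluorescence (360/450 nm) read 5 times over 30-s intervals, last minus first.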
# IMPase Li inh: IMPase inhibition in cells with lithium potentiation | Potency, µM (series often up to 59.4 µM), for inactives: at the top dose activity, negative = IMPase inhibition, usual class: inhibitors | actives 0.35% (n = 210,000) | CHO-M1 cells, IP1 TR-FRET (IP-One), carbachol + lithium; active means well fitted curve in the direction sought with a large enough effect; inconclusive means small, poorly fitted or top-dose-only effect, or another doubt; inactive means no such curve, though single readings can be large; an effect the other way counts as inactive or inconclusive;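 further: IP1 builds up when IMPase is blocked and the TR-FRET signal falls; potency means the concentration at half of the fitted maximal effect; plate controls were basal vehicle for no effect and high inhibitor control for full effect; nearly all actives have a fitted effect of over 50% in size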
#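 CHO cells stably expressing M1 receptor (2000/well) were cultured 16–30 h, then exposed to compounds with a small lithium addition for 30 min at 37C. IP1 was measured by TR-FRET competition; AC50 from Hill fits.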
# ALDH1A1 inh: inhibitors of human aldehyde dehydrogenase 1A1; P00352; Purified ALDH1A1, NADH fluorescence, propionaldehyde substrate; Potency, µM (series often up to 75.3 µM), without a hit: at the highest dose activity, negative = inhibition, hits mostly inhibitors; actives 7.3% (n = 220,000); AID 1030;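 further: potency means the concentration at half of the fitted maximal effect; plate controls were no enzyme wells and a reference inhibitor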
# Target sequence (P00352 whole entry, looked up): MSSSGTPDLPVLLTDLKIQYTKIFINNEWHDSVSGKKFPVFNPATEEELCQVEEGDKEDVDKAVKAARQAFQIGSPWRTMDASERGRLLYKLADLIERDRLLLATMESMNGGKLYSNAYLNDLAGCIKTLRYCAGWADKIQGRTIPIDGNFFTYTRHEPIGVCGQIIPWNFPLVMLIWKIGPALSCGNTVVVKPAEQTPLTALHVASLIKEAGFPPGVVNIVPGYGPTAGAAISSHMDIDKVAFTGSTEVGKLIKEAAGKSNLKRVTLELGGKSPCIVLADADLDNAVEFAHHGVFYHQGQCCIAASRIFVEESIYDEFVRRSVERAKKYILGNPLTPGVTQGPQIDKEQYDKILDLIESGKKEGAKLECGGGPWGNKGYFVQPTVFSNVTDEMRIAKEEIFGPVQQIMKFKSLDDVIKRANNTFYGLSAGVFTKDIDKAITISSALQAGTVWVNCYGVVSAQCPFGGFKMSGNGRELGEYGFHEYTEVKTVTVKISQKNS
# Numbers without * were called inactive; ? = inconclusive; nt = no result given; [ ] = dose if it differs, or a comment. Unless noted, the call rests on the fitted dose curve; in most records, active means well fitted inhibition curve with a large enough effect (not every such curve was filed as active); inconclusive means small, poorly fitted or top-dose-only effect, or another doubt; inactive means no such curve, though single readings can be large or run the other way. Unless noted, on the % scale 0 is the no-effect control and ±100 the full control effect.
SMILES,PNC assembly inh,NPSR antag,IMPase inh,HPGD block,IMPase Li inh,ALDH1A1 inh
CC(C)(C)OC(=O)N[C@@H](Cc1ccccc1)c1nnc(SCC(N)=O)o1,nt,-10.8%,nt,nt,nt,nt
Cc1ccccc1C1NC(=O)Cc2ccccc21 (centres undefined),11.7,-2.1%[46.1 µM],-1.1,-3.3%,14.0%[38.3 µM],3.5%
O=C(Nc1cccc([N+](=O)[O-])c1)c1ccncc1,6.9,15.7%,-9.0,-11.3%,7.1%,-11.5%
CCN(CC)CCN1C(=O)C(O)=C(C(=O)c2cccs2)C1c1ccc(C)o1 (centres undefined),?,-12.0%[46.1 µM],-0.4,-8.9%,28.9%[38.3 µM],22.4µM*
COC(=O)c1sc2ncccc2c1OCc1cccc(Cl)c1,23.3,-29.7%[46.1 µM],1.7,?,-2.4%[38.3 µM],3.7%
Cc1ccc(NC(=O)Cn2nnc(-c3ccccc3NC(=O)c3cccs3)n2)cc1,-87.7*,-0.6%[46.1 µM],-2.5,?,30.0%[38.3 µM],-8.5%
CC(C)C(c1nnnn1C1CCCC1)N(C)C1CCCCC1 (centres undefined),41.4,-18.5%[46.1 µM],10.3,-4.7%,36.5%[38.3 µM],28.2µM*
CCC1(CC)Cc2ccccc2C(Nc2c(C)n(C)n(-c3ccccc3)c2=O)=N1,3.7,-1.6%[46.1 µM],10.0,-9.9%,42.7%[38.3 µM],1.0%
Cc1cc(C)nc(NS(=O)(=O)c2ccc(NC(=O)c3ccc(S(=O)(=O)N4CCOCC4)cc3)cc2)n1,-21.3,-12.0%[46.1 µM],3.0,-6.8%,-1.3%[38.3 µM],3.2%
COC(=O)Cn1c(C)c(C#N)c2ccccc21,?,-0.5%[46.1 µM],-2.6,-9.1%,21.5%,1.6%
COc1ccc(CCNC(=S)Nc2ccccc2)cc1,nt,47.0%,nt,nt,nt,-11.9%
CC(C)OC(=O)CC12CN3CN(C1)CC(CC(=O)OC(C)C)(C3)C2=O,?,-3.0%[46.1 µM],7.4,-0.8%,0.8%,2.51µM*
O=C(CSc1nnnn1-c1ccccc1)c1ccc(O)cc1O,nt,-20.2%,nt,nt,nt,nt
COCc1cc(C)nc(OCC(=O)N/N=C/c2ccccc2)c1C#N,nt,6.8%,nt,nt,4.0%,4.5%
Cc1cc(C)n(-c2nnc(N3CCN(c4ccc(F)cc4)CC3)nn2)n1,nt,-17.7%,nt,nt,22.9%,6.2%
CS(=O)(=O)N1CCN(c2ccccc2NC(=O)c2ccc(-c3ccc(Cl)cc3Cl)o2)CC1,?,3.16µM*,1.2,?,10.2%[38.3 µM],?
CC(=O)N1CCN(c2ccc(NC(=O)c3ccccc3Br)cc2Cl)CC1,?,9.1%[46.1 µM],-11.6,15.8µM*,-0.2%,?
Cc1nc(NC(=O)c2ccccc2[N+](=O)[O-])sc1C(=O)N(C)C,14.6,16.5%,nt,22.4µM*,0.7%,4.5%
Cc1ccc(-c2csc(NC(=O)CSc3nc(C)cc(=O)[nH]3)n2)cc1,-89.1*,-5.0%[46.1 µM],-4.5,28.2µM*,35.3%[38.3 µM],?
Cn1nnnc1SCc1cc(=O)n2ccsc2n1,-0.6,16.3%[46.1 µM],0.2,-4.2%,-7.6%[38.3 µM],0.3%
CCOC(=O)c1c(-c2ccccc2)oc2ccc(O)c(CN3CCCC3)c12,7.2,-2.2%[46.1 µM],4.9,-5.3%,-2.7%[38.3 µM],-11.7%
CCN(CC)c1ccc(/C=N/n2nnnc2N)c(O)c1,-119.8*,-5.8%[46.1 µM],14.5,?,-2.5%[38.3 µM],?
COc1ccc(NC(=O)CN(C)Cc2c(F)cccc2Cl)cc1S(=O)(=O)N1CCCCC1,nt,-34.5%,nt,nt,11.3%,28.2µM*
CCC(C)c1ccc(NC(=S)NC2CCN(Cc3ccccc3)CC2)cc1 (centres undefined),?,-6.0%,-10.2,-9.5%,5.8%,7.08µM*
COc1ccc(N(C(=O)Cc2cccs2)C2C=CS(=O)(=O)C2)cc1 (centres undefined),nt,2.7%,nt,nt,20.2%,28.2µM*
SMILES,PNC assembly inh,NPSR antag,IMPase inh,HPGD block,IMPase Li inh,ALDH1A1 inh
Cc1ncc(CSC(=N)N)n1Cc1ccccc1,nt,nt,nt,-8.6%,7.5%,16.6%[13.5 µM]
COc1ccc(-n2c(SCC(=O)NCC3CCCO3)nc3ccccc32)cc1 (centres undefined),5.4,-23.9%[46.1 µM],-2.6,10µM*,16.4%[38.3 µM],?
Cc1ccc2cc3cc(C(=O)NCCN4CCOCC4)oc3nc2c1,-100.0*,3.7%[46.1 µM],-3.7,?,4.3%,?
COc1ccc(OC)c(C2NC(=O)c3sc(=S)n(-c4ccccc4)c3N2)c1 (centres undefined),4.0,-10.3%[46.1 µM],3.5,?,45.2%[38.3 µM],?
Cc1cc(NC(=O)CSc2ncnc3sc(C)c(C)c23)no1,nt,?,nt,nt,?,6.8%
CCCCN1C(=O)C(O)(CC(=O)c2ccccc2OC)c2ccccc21 (centres undefined),-5.2,7.4%,nt,-6.3%,-2.5%,8.91µM*
COC(=O)Nc1ccccc1C(=O)N1CCCCC1,68.5,-10.0%[46.1 µM],5.2,-18.9%,23.2%[38.3 µM],?
CCOC(=O)c1cc(C#N)c(Nc2ccccc2OC)nc1C(F)(F)F,nt,15.3%,nt,nt,nt,?
Cc1ccc(/C=N/NC(=O)c2nn(C)cc2Cl)cc1,-16.4,8.6%,nt,-2.3%,-3.6%,6.4%
Cc1ccc2c(C)c(C(=O)Nc3c(C)n(C)n(-c4ccccc4)c3=O)oc2c1C,-6.3,10.1%,nt,-4.3%,-9.1%,7.2%
N#Cc1c(/N=C/c2cc3ccccc3s2)sc2c1CCC2,?,-2.5%[46.1 µM],nt,-16.6%,1.9%,25.1µM*
C/C(CCC(C)C)=N\NC(=O)COc1ccccc1-c1ccccc1,nt,-15.9%,nt,nt,10.5%,7.08µM*
CCOCCCn1cnc2c3cc(F)ccc3n(C)c2c1=O,nt,27.2%,nt,nt,nt,?
Cc1ccc(C)n1NC(=O)c1ccc(Cl)cc1Cl,39.2,-6.7%[46.1 µM],-1.7,-8.1%,6.0%[38.3 µM],3.6%
CNCc1c(C)nn(-c2ccccc2)c1C,nt,8.0%,nt,nt,7.7%,-6.8%
CCOC(=O)N1CCN(C(=O)CSc2nc3c(cnn3-c3ccccc3)c(=O)[nH]2)CC1,-0.8,-11.1%[46.1 µM],-12.9,-27.3%,-4.1%[38.3 µM],11.2µM*
O=C1c2ccccc2NC(c2ccc(-c3cccc([N+](=O)[O-])c3)o2)N1O (centres undefined),?,-4.1%,nt,17.8µM*,-7.4%,14.1µM*
N#Cc1cc([N+](=O)[O-])c(-n2nnc3ccccc32)c([N+](=O)[O-])c1,-3.3,?,-4.0,28.2µM*,5.6%[38.3 µM],-0.1%
COCCN(C(=O)c1ccco1)c1nnc(-c2ccc(F)cc2)s1,nt,-27.5%,nt,nt,7.3%,?
COc1cccc(C(=O)CSc2nc3ccccc3n2CC(=O)N(C(C)C)C(C)C)c1,-100.0*,-12.1%[46.1 µM],-6.2,-7.7%,0.5%,-1.9%
COc1ccc(Cl)cc1NC(=O)COC(=O)/C=C/c1c(C)nn(C2CCS(=O)(=O)C2)c1Cl (centres undefined),1.1,-29.2%[46.1 µM],-14.8,nt,nt,25.1µM*
COc1cccc(Cn2nnc3c(=O)[nH]c(C4CCCN(C(=O)c5ccccc5Cl)C4)nc32)c1 (centres undefined),?,?,-4.8,14.1µM*,-10.5%[38.3 µM],7.94µM*
Nc1ncc(Br)cc1S(=O)(=O)NCCC(=O)N1CCN(c2ccccn2)CC1,-113.4*,4.3%,nt,-13.0%,23.4%,?
Cc1cc(NC(=O)CSc2n[nH]c(-c3cccs3)n2)no1,?,-7.9%[46.1 µM],7.5,14.1µM*,1.4%[38.3 µM],5.3%
COC(=O)C(C)Sc1n[nH]c(=S)s1 (centres undefined),-16.8,-15.1%[46.1 µM],-1.6,25.1µM*,-7.5%[38.3 µM],20µM*
CN1CCc2c(C#N)c(N3CCOCC3)nc(NCC3CCCO3)c2C1 (centres undefined),nt,-2.4%,nt,nt,nt,nt

# From PubChem
